Here are results for 68 molecules from PubChem BioAssay AID1117361 (Southern Research Institute, 2015).

The structures appear in SMILES notation. Out of some 3,600 compounds screened, about 900 (25%) were called active. How the calls were made is not given here. Only a sample is shown. Entries with a potency or affinity are not part of this list.

This test has as its target Protein Tat (Human immunodeficiency virus type 1 group M subtype B (isolate HXB2)) (UniProt P04608). Description: HIV-1 Tat–TAR interaction blockers – biochemical, fluorescence polarization, FAM-labeled TAR RNA, counter-screen for Vif-APOBEC3G degradation inhibitor project, dose response (AID 1117361). Conditions: Tat-TAR RNA binding; series mostly up to 100 µM; inhibition: at the top concentration. (In fluorescence polarisation assays a small probe gives low polarisation when free and higher when bound to something large.)
`N=c1sccn1CC(=O)Nc1ccc2c(c1)CCC2`: the outcome was inactive.

Usually inhibition stands for the drop in the measured response relative to a control, in per cent. As for `COc1ccc(OC)c(C2C(C(=O)c3cc4ccccc4o3)=C(O)C(=O)N2c2cc(C)on2)c1` (stereo not drawn), the “inhibition” value is 18.4% (inactive).

With `CCC(C)NC(=S)NNC(=O)c1ccc(C(C)(C)C)cc1` (stereo not drawn), the “inhibition” value was 13.7% (inactive).

As for `Cc1cc2c(=Cc3ccc(N(C)C)cc3)c3ccccc3n2[n+]1C`, the “inhibition” value is 10.3% (inactive).

Turning to `COc1cccc(C=Nc2cc(C(C)C)c(O)cc2C)c1O`, the molecule was called inactive.

For the molecule `Oc1cccc(/C=N/NC(=S)NCCN2CCOCC2)c1O`, the outcome was inactive.

`COc1cccc(CC(NC(C)=O)C(=O)NC2CCN(S(=O)(=O)c3ccc4ccccc4c3)CC2)c1` (stereo not drawn): the “inhibition” value was 4.73% (inactive).

For `COc1ccccc1N1CCN(CC(O)COCCOc2ccc(Br)cc2)CC1` (stereo not drawn), the “inhibition” value was 6.6% (inactive).

With `CC(=O)Nc1ccc(C(=O)Nc2cccc(-c3cnc4ccccc4n3)c2)cc1`, the “inhibition” value is 9.9% (inactive).

Consider `CC(=O)Nc1ccc(N/C=C/C(=O)C(C)(C)C)cc1`, for which the “inhibition” value was 3.38% (inactive).

`Cc1ccc(NC(=O)c2ccc(Cl)c(N3C(=O)C=CC3=O)c2)cc1`: the “inhibition” value is 8.87% (inactive).

Take `Cc1cc(C)c(C)c(OCCCOc2cccc3cccnc23)c1`: the outcome was inactive.

As for `Cc1nnc(SCC(=O)N2CCN(c3ccccc3)CC2)n1C1CC1`, the call was inactive.

As for `COC(=O)c1sccc1NC(=O)c1cc(-c2ccc(C)cc2C)nc2ccccc12`, the “inhibition” value was 3.41% (inactive).

Consider `COc1ccc(/C=N/NC(=O)c2ccc3ccccc3c2)cc1OS(=O)(=O)c1ccc(NC(C)=O)cc1`, for which the “inhibition” value is 4.05% (inactive).

Turning to `Cc1ccc(C(=O)N/C(=C/c2cccnc2)C(=O)NCc2ccco2)cc1`, the outcome was inactive.

Turning to `O=C(CNC(=O)/C(=C\c1ccccc1)NC(=O)c1ccc(Br)cc1)OCc1ccccc1`, the “inhibition” value is 3.41% (inactive).

`O=C(NCC1CCCO1)c1ccc(CS(=O)(=O)Cc2ccc(F)cc2)o1` (stereo not drawn): the “inhibition” value was 2.03% (inactive).

For the molecule `Cc1cc(C(F)(F)F)n2nc(C(=O)O)c(Cl)c2n1`, the “inhibition” value was 1.35% (inactive).

On to `O=C1NC(=Nc2ccc(F)cc2)SC1Cc1ccc(F)cc1` (stereo not drawn), for which the molecule was classed as inactive.

As to `COc1ccc(NC(=O)/C(C#N)=C\c2cc(C)n(-c3ccc(Oc4ccc([N+](=O)[O-])cn4)cc3)c2C)cc1`, the call was inactive.

As for `O=C(O)c1ccc(S(=O)(=O)c2ccc([N+](=O)[O-])cc2[N+](=O)[O-])cc1`, the result was inactive.

For the molecule `CCCN(CCC)S(=O)(=O)c1cc(Br)cc2c1N(C(=O)CC)CC2`, the “inhibition” value is 4.05% (inactive).

`O=C1CCCC(NCCCCCCNC2=C([N+](=O)[O-])C(=O)CCC2)=C1[N+](=O)[O-]`: the call was inactive.

For the molecule `CC(NCCO)C(=O)C12CC3CC(CC(C3)C1)C2` (stereo not drawn), the “inhibition” value is 2.03% (inactive).

On to `CN(C)S(=O)(=O)N1CCC(CCCC2CCN(S(=O)(=O)N(C)C)CC2)CC1`, for which the result was inactive.

For the molecule `CN1CCN(c2nc(-c3cccnc3)nc3ccccc23)CC1`, the “inhibition” value was 6.08% (inactive).

As for `C[C@@H]1NC(=O)[C@H](CCC(N)=O)NC(=O)c2cc([N+](=O)[O-])cc(I)c2NCCC[C@@H](C(N)=O)NC1=O`, the result was inactive.

In the case of `O=C(COC(=O)c1cc(=O)[nH]c2ccccc12)Nc1cccc(S(=O)(=O)N2CCOCC2)c1`, the call was inactive.

For `CN(Cc1ccccc1)C(=O)c1cccc(N2C(=O)NC3CC2(C)Oc2ccccc23)c1` (stereo not drawn), the “inhibition” value was 1.36% (inactive).

For the molecule `NC(=O)c1ccc(NC(=O)CSc2nc3ccccc3c(=O)n2CCCN2CCOCC2)cc1`, the “inhibition” value was 3.3% (inactive).

In the case of `CCCCCCn1c(SCC(=O)Nc2cc(C)on2)nc2ccccc2c1=O`, the “inhibition” value is 1.35% (inactive).

Regarding `Cc1sc(-c2ccccn2)nc1OC(=O)c1cccc(Cl)c1Cl`, the “inhibition” value is 1.35% (inactive).

As for `CCCS(=O)(=O)N1CCCC(C(=O)NCCCOC(C)C)C1` (stereo not drawn), the “inhibition” value was 5.41% (inactive).

On to `CC(C)C(=O)Nc1nnc(Sc2ccc(N(C)C)cc2)s1`, for which the “inhibition” value is 22.3% (inactive).

For `O=S(=O)(c1ccccc1)N1CCN(S(=O)(=O)N2CCCCC2)CC1`, the “inhibition” value is 2.05% (inactive).

As for `COc1cc(C(=O)OCC(=O)N2CCCC2)cc(OC)c1OC`, the “inhibition” value was 2.03% (inactive).

Regarding `Cc1ccccc1NC(=O)Cc1nc(COC(=O)Cc2ccccc2F)cs1`, the outcome was inactive.

Take `COc1ccc(S(=O)(=O)NNC(=O)c2sccc2-n2cccc2)cc1`: the call was inactive.

For `COC(=O)CC1Oc2ccccc2N(Cc2ccccc2)C1=O` (stereo not drawn), the “inhibition” value is 6.08% (inactive).

`CCOC(=O)C1(Cc2ccc(OC)cc2)CCN(C(=O)c2cccc3nccnc23)CC1`: the molecule was classed as inactive.

For `O=C(CN1CCN(S(=O)(=O)c2ccc(F)cc2)CC1)Nc1cc(C(F)(F)F)ccc1Cl`, the “inhibition” value is 2.05% (inactive).

On to `O=C(Nc1cccc(C(F)(F)F)c1)c1cc(S(=O)(=O)N2CCCCC2)ccc1N1CCOCC1`, for which the result was inactive.

For `Cc1cccc(Cc2nnc(CCC(=O)N(C)C3CCOC3)o2)c1` (stereo not drawn), the outcome was inactive.

As for `Cc1noc(C)c1COC(=O)c1cccc(S(=O)(=O)N2CCCCCC2)c1`, the molecule was called inactive.

As for `O=C(NCc1cccs1)Nc1cccs1`, the “inhibition” value is 25.9% (inactive).

As to `c1ccc(CCc2nn3c(C4COc5ccccc5O4)nnc3s2)cc1` (stereo not drawn), the “inhibition” value was 0.33% (inactive).

Regarding `CCOc1ccc(N(CC(=O)NC2CCCCC2)S(=O)(=O)c2c(C)noc2C)cc1`, the “inhibition” value is 6.14% (inactive).

Regarding `CCOc1ccc(N(CC(=O)NCc2ccc(F)cc2)S(=O)(=O)c2c(C)noc2C)cc1`, the “inhibition” value was 4.09% (inactive).

`C=C(C)Cn1c(C)cc(C)c(S(=O)(=O)c2ccccc2C)c1=O`: the “inhibition” value is 6.82% (inactive).

Consider `C/C(=C\C(=O)c1ccc(Br)cc1)N1CCCCC1`, for which the result was inactive.

`COc1ccc(OCC(O)CNc2ccc(Br)cc2)cc1` (stereo not drawn): the “inhibition” value was 3.41% (inactive).

Consider `COc1cc(Br)c(CNc2cc(C)ccc2C)cc1OC`, for which the “inhibition” value was 3.01% (inactive).

In the case of `NCCOc1ccccc1Cc1ccccc1`, the “inhibition” value is 4.09% (inactive).

On to `COc1ccc(NCc2nc3ccccc3n2CCOc2ccccc2)cc1`, for which the “inhibition” value is 24.6% (inactive).

`O=c1cc(OCc2ccccc2)cc[nH]1`: the call was inactive.

On to `O=C(NC(=S)NCCN1CCOCC1)c1ccc(Cl)cc1Cl`, for which the “inhibition” value was 4.73% (inactive).

Regarding `CN(C1=C(NC(=O)c2ccc(Cl)cc2)C(=O)c2ccccc2C1=O)c1ccccc1`, the “inhibition” value was 7.5% (inactive).

Take `CC(=O)NCCC(=O)NCc1ccc(F)cc1`: the “inhibition” value is 4.73% (inactive).

Consider `Cc1cccc(N2CCN(C(=O)c3ccncc3)CC2)c1C`, for which the “inhibition” value is 19.8% (inactive).

As to `CCOc1ccc(S(=O)(=O)N2CC(=O)Nc3ccccc32)cc1C#N`, the “inhibition” value was 4.34% (inactive).

As to `C=CCc1cc(/C=N\NC(=O)CSc2nnc(CCCc3ccc(OC)c(C)c3)o2)cc(OC)c1O`, the “inhibition” value was 2.05% (inactive).

With `Cc1ccc(Nc2cnn(C34CC5CC(CC(CC(=O)O)(C5)C3)C4)c(=O)c2Cl)cc1C`, the “inhibition” value was 2.03% (inactive).

With `CCOC(=O)CN1C(=O)C(Sc2n[nH]c(-c3ccccc3)n2)CCc2ccccc21` (stereo not drawn), the “inhibition” value was 8.11% (inactive).

As for `NCCC(=O)N1c2ccccc2Sc2ccccc21`, the molecule was called inactive.

Consider `CCOc1cc(CNc2ccc(O)cc2)cc(Br)c1OCc1ccccc1F`, for which the “inhibition” value was 3.3% (inactive).

As for `COc1cccc(CNCCc2c[nH]c3ccccc23)c1OCc1ccccc1`, the “inhibition” value was 23.9% (inactive).

As for `CCOCC(O)CS(=O)Cc1ccccc1` (stereo not drawn), the call was inactive.
